“And” between values parts separate entries of the source, which are not always exact repeats. Equal values may be shown once. Records with an inconclusive call do not appear. The source made the active and inactive calls. Unless noted, calls follow the shape of the dose curve; as a rule, active = well fitted curve in the direction sought with a large enough effect; inconclusive = small, poorly fitted or top-dose-only effect, or another doubt; inactive = no such curve, though single readings can be large; an effect the other way counts as inactive or inconclusive. A value given as a limit tells only on which side of the number the result lay.

Assay [1] can be described thus: Cell Viability - Jurkat (AID 426;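 active = dose-dependent loss of cell ATP signal giving a full or clear fitted curve, ranked by lower potency value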;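 also: potency is read from the fitted curve at half-maximal effect; cells exposed to compound for 40 hours at 37 °C before ATP read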). The settings on record: qHTS. Summed up: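 Seed 5000 Jurkat E6-1 cells/well; add compound; incubate 40 hr at 37 °C; add CellTiter-Glo; wait 20 min at room temperature; read luminescence. Fit concentration-response with Hill equation for AC50.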
(In general: Quantitative high-throughput screening tests each substance at several concentrations.)

Assay [2] is described as follows: Cell Viability - Hek293 (AID 427;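 active = compounds whose dose-response curve shows a full or clear partial loss of cell viability, called from curve shape rather than a numeric limit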;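 also: potency is read from the fitted curve at half-maximal effect; cells exposed to compound for 40 hours at 37 °C before reading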). The settings on record: qHTS. In outline:
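qHTS, human embryonic kidney (adenovirus-transformed) cells; 40 hr cpd, 37 °C; CellTiter-Glo ATP luminescence. Norm: DMSO = 0, 100 uM tamoxifen = 100% inhibition. Hill-fit AC50.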

Assay [3] is described as follows: Cell Viability - N2a (AID 540).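 Also: cells exposed to compound for 40 h at 37 °C; plate controls were DMSO alone for no effect and tamoxifen control for full effect; nearly all actives have a fitted effect of over 45% in size.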 The conditions noted are these: N2a mouse neuroblastoma cell viability; at 92.2 µM (top of the series). In outline:
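First, 1500 N2a cells per well incubate 5 hr at 37 °C; next, compounds are added and incubated 40 hr at 37 °C; finally CellTiter-Glo is added and luminescence read after 20 min, with AC50 derived by Hill modeling.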

The nature of assay [4]: Cell Viability - H-4-II-E (AID 543).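 Also: cells exposed to compound for 40 hours; % is scaled to controls: 0 for no effect and ±100 for the full control effect; nearly all actives have a fitted effect of over 35% in size.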 The settings on record: H-4-II-E rat hepatoma viability; series mostly up to 92.2 µM. In outline: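 Here, cytotoxicity is measured in the rat hepatoma line H-4-II-E as loss of intracellular ATP after 40 hr compound treatment, detected by luciferase luminescence.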
Assay [5] in a line: Cellular Toxicity (caspase-3) NIH 3T3 (AID 666).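 Also: caspase signal read after 16 h compound exposure; 0% = DMSO basal and 100% = 100 µM tamoxifen stimulation.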 The conditions noted are these: NIH 3T3 caspase-3 activation, apoptosis/toxicity, 0% DMSO, 100% is 100 µM tamoxifen; series mostly up to 92.2 µM. In outline: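 Concentration-response qHTS in NIH 3T3 mouse fibroblasts scores caspase-3/7 activation as rising luminescence after 16 hr compound exposure. Signals are scaled between DMSO-only and 100 uM tamoxifen.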

A short description of assay [6]: MultiTox-Fluor Cytotoxicity Assay - LYMP1-002 - Live Cells (AID 955).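 Also: cells exposed to compound for 16 hours; % is scaled to controls: 0 for no effect and ±100 for the full control effect.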 The conditions noted are these: LYMP1-002 lymphoblastoid live-cell protease fluorescence viability; series mostly up to 46.1 µM. In outline:
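Cytotoxicity in the human lymphoblastoid line LYMP1-002 is measured as loss of live-cell protease activity after 16 h treatment in complete culture medium. AC50 is derived from Hill-equation fits of qHTS concentration-response data.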

A short description of assay [7]: MultiTox-Fluor Cytotoxicity Assay - LYMP1-003 - Live Cells (AID 962).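 Also: cells exposed to compound for 16 hours at 37 °C; 0% = DMSO only and full loss = 92 µM tetraoctylammonium bromide; cytotoxic hits lower the live-cell protease signal.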 The settings on record: LYMP1-003 lymphoblastoid cells, MultiTox-Fluor live-cell protease fluorescence; series mostly up to 92.2 µM. In outline: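 Cells plated at 2500 per well and incubated 5 hr; compounds added and incubated 16 hr at 37 C; MultiTox-Fluor reagent added for 60 min at room temperature; fluorescence of liberated AFC measured at 405/510 nm.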

Assay [8] is described as follows: Cell Viability - LYMP1-003 - Assay at 40 hr (AID 964). Also: % is scaled to controls: 0 for no effect and ±100 for the full control effect; nearly all actives have a fitted effect of over 60% in size. The settings on record: LYMP1-003 lymphoblastoid viability; series mostly up to 92.2 µM. Summed up:
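This qHTS cytotoxicity screen treats human lymphoblastoid cells (LYMP1-003) with compounds for 40 hr and quantifies cellular ATP via luciferase luminescence.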

The nature of assay [9]: Cell Viability - LYMP2-003 (AID 965).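 Also: cells exposed to compounds for 24 h before reading; 0% = DMSO only and full effect = 92 µM tetraoctylammonium bromide; nearly all actives have a fitted effect of over 50% in size.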 The settings on record: LYMP2-003 lymphoblastoid cell viability; series mostly up to 92.2 µM. In outline: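 CellTiter-Glo luminescence (cellular ATP) after 24 h compound exposure at 37 C in complete medium; 2500 cells/well, 5 h settling beforehand. Concentration-response fitted to standard Hill equation for AC50. Tetraoctylammonium bromide served as positive control.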

Assay [10] in a line: Cell Viability - LYMP2-006 (AID 978).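 Also: cells exposed to compound for 24 hours; % is scaled to controls: 0 for no effect and ±100 for the full control effect; nearly all actives have a fitted effect of over 60% in size.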 The settings on record: LYMP2-006 lymphoblastoid cell viability, qHTS; series mostly up to 92.2 µM. Summed up: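 qHTS, 1536-well; 2500 cells/well, 5 hr 37 C; cpd 24 hr 37 C; CellTiter-Glo 30 min RT; luminescence. Tetraoctylammonium bromide pos. ctrl. AC50 via Hill eqn.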
Assay [11] is described as follows: Cell Viability - LYMP2-008 (AID 980). Also: % is scaled to controls: 0 for no effect and ±100 for the full control effect; nearly all actives have a fitted effect of over 60% in size. The settings on record: LYMP2-008 lymphoblastoid cell viability, qHTS; series mostly up to 92.2 µM. Summed up: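 Acute cytotoxicity is scored as concentration-dependent loss of cellular ATP in a human lymphoblastoid line after 24 hr treatment at 37 C. ATP is quantified by luciferase luminescence.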
A short description of assay [12]: Cell Viability - LYMP2-026 (AID 989). Also: % is scaled to controls: 0 for no effect and ±100 for the full control effect; nearly all actives have a fitted effect of over 50% in size. The conditions noted are these: LYMP2-026 lymphoblastoid cell viability, qHTS; series mostly up to 92.2 µM. In outline:
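Concentration-dependent loss of intracellular ATP in human lymphoblastoid cells after 24 hr at 37 C, quantified by luciferase luminescence. AC50 derived from standard Hill equation.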

Assay [13] is described as follows: Cell Viability - LYMP1-002 - Assay at 24 hr (AID 993). Also: % is scaled to controls: 0 for no effect and ±100 for the full control effect. The settings on record: LYMP1-002 lymphoblastoid cells viability; series mostly up to 92.2 µM. Summed up: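 qHTS, LYMP1-002 lymphoblastoid, 24 h cpd, 37 C, CellTiter-Glo ATP luminescence; AC50 via Hill eq.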
The nature of assay [14]: Cell Viability - LYMP1-002 - Assay at 40 hr (AID 994).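 Also: 0% = DMSO only and full inhibition = 92 µM tetraoctylammonium bromide; nearly all actives have a fitted effect of over 60% in size.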 The settings on record: LYMP1-002 lymphoblastoid cell viability; series mostly up to 92.2 µM. Summed up:
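Viability in the human lymphoblastoid line was measured as intracellular ATP via CellTiter-Glo after 40 hr compound exposure. Tetraoctylammonium bromide served as positive control.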

Assay [15] in a line: qHTS assay for small molecule agonists of retinoid X receptor alpha signaling (AID 588544). The conditions noted are these: HEK293T RXRa-UAS-bla, beta-lactamase reporter, 18 h; 530 nm emission.
Assay [16] in a line: qHTS assay for small molecule disruptors of the mitochondrial membrane potential - 5 hr assay (AID 651755; calls by dose curve; also: nearly all actives have a fitted effect of over 40% in size; also: potency is read from the fitted curve at half-maximal effect). The conditions noted are these: JC-1-type ratio dye; series mostly up to 92.2 µM. Summed up:
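HepG2 cells, attached overnight at 37C, were exposed to compound or DMSO for 5 hr at 37C, 5% CO2. Mito-MPS dye was then added for 30 min, and fluorescence read at 490/535 nm (monomers) and 540/590 nm (aggregates).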

The target in assay [17] is Tumor necrosis factor (Homo sapiens) (UniProt P01375). In words: qHTS assay to identify small molecules that stimulate Tumor Necrosis Factor-alpha (TNF-alpha) secretion (AID 651757; active = well fitted curve in the direction sought with a large enough effect in the signal ratio; the % refers to the signal ratio; also: 0% is about no effect). The conditions noted are these: Human cells, HTRF 665/615 ratio; series mostly up to 92.2 µM. In outline: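 Secreted TNF-alpha from compound-treated THP-1 cells (17 hrs, 37 C) was quantified with a homogeneous time-resolved fluorescence antibody assay.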

Assay [18] addresses Peroxisome proliferator-activated receptor alpha (Homo sapiens) (UniProt Q07869). In words: qHTS assay for small molecule agonists of the peroxisome proliferator-activated receptor alpha (PPARalpha) signaling pathway (AID 651778). Also: % of control where 0% means no effect. The settings on record: PathHunter PPARalpha complementation, chemiluminescence, 6 h; stronger effect = higher value. Summed up: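 Cells plated at 2,000/well and held overnight at 37 C, 5% CO2, then compound added by pin tool for 6 hr; after PathHunter detection reagent and 60 min at room temperature, chemiluminescence from enzyme complementation was read.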

Assay [19] in a line: qHTS assay for small molecule agonists of the antioxidant response element (ARE) signaling pathway measured by Nrf2-dependant transcriptional activity (AID 720636; active = well fitted curve in the direction sought with a large enough effect in the repeat runs; an effect the other way counts as inactive or inconclusive;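 also: HepG2 cells with an ARE-driven luciferase reporter; % of control where 0% means no effect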). The conditions noted are these: ARE-luc HepG2, Nrf2 luciferase reporter, 16 h; series mostly up to 92.4 µM. In outline:
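ONE-Glo luminescence, read 30 min after reagent addition at room temperature, reflected ARE reporter activity in HepG2 cells that had been incubated with compound for 16 hr at 37 C in 1% dialyzed FBS.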

The nature of assay [20]: Cellular Toxicity (caspase-3) HepG2 (AID 654).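 Also: cells exposed to compound for 16 hours before reading.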 The settings on record: HepG2 caspase-3 activation, luminescence, 0% = DMSO only, 100% = tamoxifen; series mostly up to 92.2 µM. In outline: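 qHTS, HepG2, 1500 cells/well, complete medium; cpd 16 h 37 °C; Caspase-Glo 3/7, 20 min RT; lum. Norm: DMSO vs 100 uM tamoxifen; AC50 Hill fit.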

Sequence of Tumor necrosis factor (Homo sapiens) (P01375 whole entry, looked up): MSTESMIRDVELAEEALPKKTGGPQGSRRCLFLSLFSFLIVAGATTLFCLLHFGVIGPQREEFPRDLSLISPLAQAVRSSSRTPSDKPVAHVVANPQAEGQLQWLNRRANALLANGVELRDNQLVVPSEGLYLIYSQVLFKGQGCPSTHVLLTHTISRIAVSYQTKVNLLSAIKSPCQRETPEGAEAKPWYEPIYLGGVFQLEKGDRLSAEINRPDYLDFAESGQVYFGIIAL
Sequence of Peroxisome proliferator-activated receptor alpha (Homo sapiens) (Q07869 whole entry, looked up): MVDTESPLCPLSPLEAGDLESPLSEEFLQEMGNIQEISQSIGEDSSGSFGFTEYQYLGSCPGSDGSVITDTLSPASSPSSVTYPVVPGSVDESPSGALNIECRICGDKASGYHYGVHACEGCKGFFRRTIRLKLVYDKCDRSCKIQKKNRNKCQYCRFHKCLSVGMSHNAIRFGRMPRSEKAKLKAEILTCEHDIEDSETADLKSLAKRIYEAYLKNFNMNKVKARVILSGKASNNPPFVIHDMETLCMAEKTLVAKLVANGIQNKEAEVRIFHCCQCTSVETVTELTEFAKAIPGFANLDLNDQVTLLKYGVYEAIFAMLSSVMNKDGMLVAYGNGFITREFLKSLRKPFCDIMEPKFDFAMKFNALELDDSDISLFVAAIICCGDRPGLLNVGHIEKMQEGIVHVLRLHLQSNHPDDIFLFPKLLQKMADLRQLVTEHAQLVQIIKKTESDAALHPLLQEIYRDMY

As to `CC(C)(c1ccccc1)c1ccc(O)cc1`, the Potency in [1] was > 92 µM (inactive); in assay [2], > 92 µM (inactive); in assay [16] it was 33.5 µM (active). Also, in [3], the activity change, negative = cytotoxicity was -9.3% (inactive). Besides, the Potency result in assay [4], in assay [7], in assay [8], in assay [9], in assay [10] and in [11] was “inactive” each time. The Potency result in [12], in assay [13] and in assay [14] was “inactive” throughout. Besides, the outcome in assay [5], in assay [6], in [17] and in assay [19] was inactive. The max response in assay [15] was -10.3% and -15.2%; in assay [18], -2.53% (inactive) and 0.007% (inactive).

With `Cc1ccc2ccccc2c1`, the Potency in assay [1] and in assay [2] was > 92 µM (inactive) in each case. The activity change, negative = cytotoxicity in [3] is -3.22% (inactive). The Potency entry in assay [4], in assay [7], in assay [8], in [9], in [10] and in assay [11] was “inactive” in each case. Further, the Potency entry in [12], in assay [13], in [14] and in [16] was “inactive” each time. The outcome in assay [20], in [5], in assay [6], in assay [17] and in assay [19] was inactive. For the same compound, the max response in [15] is -14.7%; in assay [18] it was -0.593% (inactive).

For the compound `c1ccc(-c2ccccc2)cc1`, the Potency in assay [1] and in [2] was > 92 µM (inactive) in each case. The activity change, negative = cytotoxicity in assay [3] was -4.83% (inactive). The Potency result in [4], in [7], in [8], in assay [9], in [10] and in [11] was “inactive” each time. The Potency entry in assay [12], in assay [13], in assay [14] and in assay [16] was “inactive” in each case. Also, the compound was classed as inactive in assay [20], in assay [5], in assay [6], in [17] and in assay [19]. Besides, the max response in [15] was -1.55% and -17%; in assay [18], -2.7% (inactive) and -1.05% (inactive).

As for `Clc1nc(Cl)nc(Nc2ccccc2Cl)n1`, the Potency in assay [1] and in [2] was > 92 µM (inactive) in each case. For the same compound, the activity change, negative = cytotoxicity in assay [3] is 9.08% (inactive). In addition, the Potency entry in assay [4], in [7], in assay [8], in assay [9], in assay [10] and in assay [11] was “inactive” each time. Moreover, the Potency result in assay [12], in assay [13], in [14] and in [16] was “inactive” in each case. The compound was called inactive in assay [20], in assay [5], in assay [6] and in assay [17]. Further, the max response in [15] was -6.76%; in assay [18], 1.31% (inactive) and 8.11% (inactive).

Regarding `CCOP(=S)(OCC)SCSC(C)(C)C`, the Potency in [1] and in assay [2] was > 92 µM (inactive) each time. For the same compound, the activity change, negative = cytotoxicity in assay [3] is -4.96% (inactive). Further, the Potency result in assay [4], in [7], in assay [8], in assay [9], in assay [10] and in assay [11] was “inactive” each time. Further, the Potency result in assay [12], in [13], in assay [14] and in assay [16] was “inactive” in each case. Also, the outcome in assay [20], in [5], in assay [6], in assay [17] and in assay [19] was inactive. In addition, the max response in [15] was 19.7% and -0.121%; in assay [18] it was -1.59% (inactive) and -3.9% (inactive).

As to `Brc1ccc(Oc2cc(Br)c(Br)cc2Br)c(Br)c1`, in [3], the activity change, negative = cytotoxicity is -86.7% (active) and -80.4% (active). Moreover, the Potency result in assay [4], in assay [7], in assay [8], in [9], in assay [10] and in [11] was “inactive” throughout. The Potency entry in [12], in assay [13] and in assay [14] was “inactive” throughout. In addition, the compound was called inactive in assay [20], in assay [5], in assay [6], in assay [17] and in assay [19]. Besides, the max response in [18] is 8.87% (inactive) and 4.12% (inactive) and 3.75% (inactive).

(Values after PubChem BioAssay (NCATS).)
